# KB-V1 cytotox: qHTS assay for MDR1-selective chemotherapeutics: Primary screen using the drug-selected MDR subline cells KB-V1; KB-V1 MDR cells viability, CellTiter-Glo, 72 h; Potency, µM (highest dose often 46.1 µM), actives largely listed as cytotoxic; 400,000 compounds, 3.4% hits; AID 1347076, 2019; note: % is set by controls: 0 for no effect and ±100 for the full control effect; nearly all actives have a fitted effect of over 60% in size
#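 Cytotoxicity via CellTiter-Glo luminescence after 72 h compound exposure at 37 degrees C. Cells: drug-selected KB-V1 line, DMEM phenol-red free plus 10% FBS. Compounds tested at multiple concentrations; normalized data fitted to concentration-effect curves.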
# ATXN2 expr inh: Primary qHTS for Inhibitors of ATXN expression | HEK-293 ATXN2-luciferase reporter, luminescence, 24 h | Potency, µM (doses to about 57 µM), for inactives: at the top dose activity change, negative = inhibition, most hits filed as inhibitors | 360,000 compounds, 0.72% hits | AID 1745845, 2022; note: % is set by controls: 0 for no effect and ±100 for the full control effect; nearly all actives have a fitted effect of over 55% in size
#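 ATXN2-luciferase reporter cells (luciferase flanked by upstream and downstream ATXN2 gene portions) were treated 24 h at 37 °C with compounds at up to 57 uM. SteadyGlo luminescence gave expression; GF-AFC fluorescence gave viability.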
# KB-3-1 cytotox: qHTS assay for MDR1-selective chemotherapeutics: Primary screen using the parental adenocarcinoma cell KB-3-1. KB-3-1 viability, CellTiter-Glo ATP luminescence, 72 h. 400,000 compounds, 1.4% hits. Potency, µM (doses to about 46.1 µM), actives largely listed as cytotoxic; note: % is set by controls: 0 for no effect and ±100 for the full control effect; nearly all actives have a fitted effect of over 60% in size
#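 Parental KB-3-1 viability, qHTS format: 72 h compound exposure, 37 °C; CellTiter-Glo; media-only wells and DMSO plates as controls; concentration-effect fits on corrected data.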
# S2 tox: Viability Counterscreen for Primary qHTS for Inhibitors of ATXN expression; S2 cells (HEK-293 line with an ATXN2-luciferase reporter) viability, CellTiter-Fluor protease fluorescence, 24 h; Potency, µM (highest dose often 56.7 µM), usual class: cytotoxic; 400,000 compounds, 0.49% hits; note: nearly all actives have a fitted effect of over 40% in size
# TGFb inhibitor: qHTS for Inhibitors of TGF-b; Potency, µM (doses to about 46.1 µM), without a hit: at the highest dose activity, negative = inhibition, usual class: inhibitors; HepG2 CAGA-GFP TGF-b/SMAD3 reporter, GFP fluorescence, 18 h; TGF-beta stimulated, 500 pg/mL final; 410,000 compounds, 1.2% hits; AID 588855, 2011; note: % is set by controls: 0 for no effect and ±100 for the full control effect; nearly all actives have a fitted effect of over 65% in size
#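 Inhibition was scored as loss of TGF-beta-induced (500 pg/mL final, 18 hours, 37 degrees C) GFP in HEPG2 cells carrying a CAGA-GFP reporter, in DMEM with 1% FBS. Well GFP was summed per cell; Activity was normalised to unstimulated and stimulated DMSO wells, then concentration-response fitting.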
# HepG2 tox: qHTS for Inhibitors of TGF-b: Cytotox Counterscreen; HepG2 CAGA-GFP viability, ATP luminescence, 18 h; Potency, µM (titrated, usually from 46.1 µM), inactives show at the highest dose activity change, negative = cytotoxicity, most hits filed as cytotoxic; 410,000 compounds, 0.76% hits
#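 HepG2 CAGA-GFP cells (1000/well, DMEM with 1% FBS) received compound, then TGF-beta at 500 pg/mL final, and were incubated 18 hours at 37 degrees C. Viability was read by CellTiter-Glo luminescence. Media-only wells were set as complete cell-killing and DMSO as no toxicity.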
# * marks the source's active call; other numbers are inactive results; i = inactive; ? = inconclusive; · = no result shown. An excerpt weighted towards active compounds, which were near 5.9% of everything screened. Calls come from the whole dose curve; as a rule, active = well fitted curve in the direction sought with a large enough effect; inconclusive = small, poorly fitted or top-dose-only effect, or another doubt; inactive = no such curve, though single readings can be large; an effect the other way counts as inactive or inconclusive. Potency is the fitted concentration of half-maximal effect.
SMILES,KB-V1 cytotox,ATXN2 expr inh,KB-3-1 cytotox,S2 tox,TGFb inhibitor,HepG2 tox
CN(C)c1ccc(-c2ccnc3c2CC(C)(C(=O)NCC2CC2)O3)cc1 (stereo not given),i,-16%,i,?,-30%,-42%
COc1cc(OC)cc(C2=Cc3ccccc3C(CC(C)=O)N2c2ccc(-c3cccs3)cc2)c1 (stereo not given),i,12%,?,i,·,·
Cc1ccc(N2CCN(C(=O)C(=O)c3ccc(F)c(F)c3)CC2)cc1,i,·,i,·,·,·
O=C(CCn1c(=O)c2cccn2c2cccnc21)Nc1ccccc1Br,·,·,·,·,-4%,2%
Cc1oc(-c2ccccc2NC(=O)c2ccccn2)nc1CNC(=O)c1cccc(C#CC(C)(C)O)c1,·,·,·,i,·,·
COc1ccc(C(=O)OCC(=O)c2ccc(CNC(C)=O)s2)cc1,i,35%,i,i,9%,-13%
CC[C@@H](C)[C@H](NC(=O)OC(C)(C)C)c1nnc(S(=O)(=O)Cc2cc(C)ccc2C)o1,?,?,i,·,?,-95%
Cc1cc(C(=O)NCCN2CCN(c3cccc(Cl)c3)CC2)n(-c2ccccc2)n1,i,-14%,15µM*,?,?,-9%
C=C(C)COc1ccc(-c2[nH]ncc2-c2ccc(Br)cc2)c(O)c1,12µM*,?,5.8µM*,?,20µM*,-115%
CO/N=C/C(=N\Nc1ccc(OC)cc1)C(=O)c1ccc(F)cc1,i,-22%,i,?,1%,1%
O=C(Cc1ccc(-c2ccccc2)cc1)NCc1cccnc1,?,-24%,15µM*,i,-13%,-11%
COc1cccc(N2CCN(C(=O)CCCCCNc3nc(=S)[nH]c4ccccc34)CC2)c1,10µM*,·,i,i,?,-1%
Cc1cc(C)nc(Sc2ccc([N+](=O)[O-])cc2[N+](=O)[O-])n1,?,?,i,i,?,-22%
Cc1ccc2c(c1)-c1c(ssc1=S)C(C)(C)N2C(=O)CSC1=NCCS1,7.3µM*,-15%,i,i,-4%,-5%
O=C(C#Cc1ccccc1)Nc1ccccc1F,?,-6%,?,?,?,-28%
CCN(CC)c1ccc(/C=N/N=C(c2ccccc2)c2ccccc2)c(O)c1,?,2%,i,i,0%,-27%
O=C(CSc1ncnc2sccc12)Nc1ccc(S(=O)(=O)N2CCOCC2)cc1,i,0%,i,i,9%,0%
Oc1cccnc1SCc1ccccc1,i,37%,i,i,20%,-3%
Cc1ccccc1NC(=S)N(CCCN1CCC(C)CC1)Cc1ccco1,i,-28%,i,i,7%,-7%
Cc1ccc(NC(=O)c2c(NC(=O)C(F)(F)F)sc3c2CCCCC3)cc1,·,·,·,·,1.1µM*,-60%
N=c1ccn(Cc2cccc(F)c2)cc1,i,-23%,23µM*,i,-16%,-3%
COc1cccc(OCC(=O)Nc2cc(Cl)ccc2Oc2ccccc2)c1,i,28µM*,?,?,-1%,-13%
COc1ccc(NC(=O)C(NC(=O)c2ccccc2)C(C)C)cc1 (stereo not given),21µM*,1%,i,i,19%,4%
CCOC(=O)c1[nH]c2ccccc2c1NC(=O)c1cc(OC)cc(OC)c1,8.2µM*,-6%,i,i,-21%,-11%
COc1ccc(OC)c(CN2CCOc3ccc(C(O)c4cccnc4)cc3C2)c1 (stereo not given),·,·,·,i,·,·
SMILES,KB-V1 cytotox,ATXN2 expr inh,KB-3-1 cytotox,S2 tox,TGFb inhibitor,HepG2 tox
CCOc1ccc(CCNC(=O)Cn2nnc(-c3ccccc3Cl)n2)cc1OCC,i,-5%,i,i,15%,-4%
COc1ccc2nc(NC(=O)c3ccc(S(=O)(=O)N4CCC(C)CC4)cc3)sc2c1,i,1%,i,i,-3%,-6%
CCOc1cccc2sc(N(CCN(C)C)C(=O)c3cc4ccccc4cc3OC)nc12,i,20µM*,i,?,?,-53%
CCOC(=O)CSc1nc2sc3c(c2c(=O)n1-c1ccccc1)CC(C(C)C)OC3 (stereo not given),?,2%,i,i,15%,-15%
COc1ccc(C(CCNC(C)c2ccccc2)c2ccc(F)cc2)cc1 (stereo not given),12µM*,28µM*,?,?,13µM*,-73%
CN(CC(=O)Nc1ccc(S(=O)(=O)N2CCCC2)cc1)Cc1c(F)cccc1Cl,7.3µM*,?,?,i,-13%,-4%
CCN(c1cccc(C)c1)S(=O)(=O)c1ccc2c(c1)CCN2C(C)=O,23µM*,?,?,?,-18%,-16%
COc1ccc(Cn2c(=O)[nH]c3cc(C(=O)N4CCN(c5ccccc5F)CC4)ccc3c2=O)cc1,i,-15%,i,i,1%,-20%
Cc1cc(N/N=C/c2ccncc2)nc2ccccc12,6.5µM*,·,?,i,-18%,-21%
COc1cc(CN2CCN(c3cccc(Cl)c3)CC2)cc(OC)c1OC,2.3µM*,?,3.7µM*,i,-1%,-4%
CCCN(Cc1nnc(-c2cccs2)o1)C(=O)c1cccc(S(=O)(=O)N2CCOCC2)c1,23µM*,2%,i,i,7%,-1%
CCOC(=O)c1c(-c2ccccc2)nc2ccc(C)cn12,21µM*,26%,i,?,-6%,-7%
COc1ccc(-c2noc(C3CCCN(S(=O)(=O)c4cccc(Cl)c4C)C3)n2)cc1OC (stereo not given),18µM*,-3%,i,i,-14%,-35%
Cc1ccc(N(Cc2cccs2)C(=O)C(C)Oc2ccc(Cl)c(C)c2)cc1 (stereo not given),i,·,?,·,?,-29%
Fc1ccc(-n2cc(-c3ccccc3)c3c(=S)nc[nH]c32)cc1,i,0%,18µM*,·,0%,-22%
COc1cccc(CN2CCN(Cc3cc4ccccc4[nH]3)CC2CCO)c1 (stereo not given),?,·,i,i,22µM*,17%

# Source: PubChem (National Center for Advancing Translational Sciences (NCATS))
